tim10-1 inh: inhibits growth of tim10-1 mutant yeast; S. cerevisiae tim10-1 ts strain growth, BacTiter-Glo, 24 h; inhibition, % at 20 µM; 330,000 compounds, 2.2% hits; AID 463190;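 active means inhibition of at least 40%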;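 further: mutant grown at 25 °C; 0% = DMSO wells with yeast and 100% = wells holding no yeast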
NALP1 inh: inhibitors of NALP1 inflammasome in yeast; S. cerevisiae NALP1/ASC/caspase-1 growth, X-gal OD620, 72 h; inhibition, % at 10 µM; 280,000 compounds, 0.61% hits; AID 2071; in the data active means inhibition mostly above about 24%, no sharp cut-off; inactive means mostly below about 32%
tim23-1 inh: inhibits growth of tim23-1 mutant yeast | S. cerevisiae tim23-1 growth, BacTiter-Glo luminescence, 24 h | inhibition, % at 20 µM | 330,000 compounds, 1.3% hits | AID 463212;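 active means growth inhibition of the mutant yeast at or above 50%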;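 further: temperature-sensitive mutant grown at 25 °C; plate controls were DMSO-treated mutant yeast for no effect and medium wells lacking yeast for full effect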
TIM10 inh: inhibits growth of TIM10 yeast strain; S. cerevisiae TIM10 strain growth, BacTiter-Glo luminescence, 24 h; inhibition, % at 10 µM; 330,000 compounds, 1.4% hits; AID 463195;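 active means inhibition of 40% or more at the single tested concentration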;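 further: wild-type TIM10 isogenic control strain grown at permissive 25 °C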
NALP3 yeast inh: blocks the NALP3 inflammasome reconstituted in yeast | 330,000 compounds, 0.39% hits | Yeast reconstituted NLRP3/ASC/caspase-1, beta-gal luminescence, 24 h | inhibition, % at 10 µM | AID 2825;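 active means inhibition of 50% or more; inactive means inhibition below 50%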;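 further: plate controls were induced DMSO wells for no effect and uninduced yeast grown without galactose for full effect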
tim10-1 conf: confirmation of tim10-1 mutant yeast growth inhibitors; shares compounds with tim10-1 inh; S. cerevisiae tim10-1 ts strain growth, BacTiter-Glo, 24 h; 7,400 compounds, 56% hits; inhibition, % at 20 µM;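 active means inhibition of yeast growth at or above a set limit in either of two repeat tests at 20 µM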;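 further: tim10-1 mutant grown at permissive 25 °C to find synthetic lethal compounds; 0% = DMSO yeast wells and 100% = medium wells without yeast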
TIM10 conf: TIM10 yeast growth inhibition, confirmed | shares compounds with TIM10 inh | S. cerevisiae tim10 strain growth, BacTiter-Glo luminescence, 24 h | inhibition, % at 10 µM | 4,600 compounds, 63% hits;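 active means inhibition of yeast growth at or above a set limit in either of two replicates at 10 µM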;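 further: this counterscreen used the strain with wild-type TIM10; 0% = yeast with DMSO and 100% = medium wells lacking yeast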
* hit, by the source's call; . = no result shown. Shown are actives, neighbours in structure and some others; about 4.1% of the full set was active somewhere.

SMILES	tim10-1 inh	NALP1 inh	tim23-1 inh	TIM10 inh	NALP3 yeast inh	tim10-1 conf	TIM10 conf
c1ccc(Nc2cccc(Nc3ccccc3)n2)cc1	64*	18	39	60*	28	57*	-10
C[N+]1=C(/C=C/Nc2ccccc2Cl)C(C)(C)c2ccccc21	0	25	3	0	6	.	.
CCCc1nn2c(=O)cc(CSCC(=O)Nc3ccc(OC)cc3)nc2s1	-12	19	8	6	4	.	.
CN1CCN(C(=O)C(N)Cc2ccccc2)CC1 (stereo unspecified)	-10	4	15	11	7	.	.
C=CCC1(CC=C)CCCN1Cc1nc(COc2ccccc2)no1	10	-54	13	5	-9	.	.
CCCOc1ccccc1OCC(=O)Nc1ccc(S(=O)(=O)N2CCCC2)cc1	38	.	36	23	24	.	.
CC1CN(S(=O)(=O)c2cccc(C(=O)OCC(=O)N3CCCCCC3)c2)CC(C)O1 (stereo unspecified)	10	.	15	1	0	.	.
COC(=O)c1cc(COC(=O)CNC(=O)c2ccc(Br)cc2)oc1C	-7	.	-1	-30	15	.	.
COC(=O)CCC(C)N1CCC(Oc2ccc(C(=O)NCc3ccccn3)cc2)CC1 (stereo unspecified)	1	11	-2	-6	-4	.	.
O=c1cc(-c2c(F)c(F)c(F)c(F)c2F)oc2c(F)c(F)c(F)c(F)c12	42*	-3	31	54*	20	46*	41*
O=C(Nc1ccc(C(=O)N2CCN(c3ccc(Cl)cc3)CC2)cc1)C1=CSCCO1	47*	12	31	47*	15	48*	45*
Cc1ccc(OCC(=O)O/N=C(\N)Cc2ccc(Cl)cc2)cc1	59*	1	42	78*	37	44*	-11
CC(C)S(=O)(=O)c1csc(NC(=O)Nc2cc(Cl)ccc2Cl)c1Cl	42*	-1	21	47*	0	28	41*
OCCN1CCN(C2Cc3cc(Cl)ccc3Sc3ccc(Cl)cc32)CC1 (stereo unspecified) (tested in a mixture with another compound)	48*	27	20	43*	25	35*	1
CC1(CC(=O)N/N=C/c2ccc(OCc3ccc(Cl)cc3Cl)cc2)OCCCO1	63*	16	42	49*	14	41*	2
COc1ccccc1-c1c(C)nn2c(N3CCCCCC3)cc(C)nc12	56*	25	49	41*	33	41*	34*
N/C(=N\OC(=O)Cc1cccc2ccccc12)c1ccccn1	60*	38	10	43*	14	49*	38*
COc1ccc(NC(=S)NC(C)c2ccncc2)cc1OC (stereo unspecified)	-9	5	-5	-14	6	.	.
O=C(CN(Cc1ccc(F)cc1)C(=O)CCC(=O)Nc1nccs1)NCc1ccccc1	-14	-13	1	14	7	.	.
CCOC(=O)c1sc(NC(=O)C2CCC2)cc1C	44*	6	49	55*	20	42*	36*
N#C/C(=C\c1ccc(N2CCOCC2)o1)c1ccccc1	34	9	36	23	26	.	.
COc1ccc(C(=O)Nc2ccc(NS(=O)(=O)c3ccccc3)cc2)cc1OC	15	.	-1	1	-8	.	.
c1cncc(-c2nnc3sc(C4CCCCC4)nn23)c1	10	-17	6	10	-23	.	.
COc1ccc(C)cc1NC(=O)c1cc2ccccc2o1	6	4	-13	3	18	.	.
CCOc1cccc2cc(-c3nnc(NCc4ccco4)s3)c(=O)oc12	40*	-28	23	23	2	21	.
C=CCc1cccc(CNc2nc3ccccc3n2CCC)c1O	42*	9	40	45*	12	14	36*
CCOC(=O)C1=C(CBr)NC(=O)NC1C (stereo unspecified)	1	9	2	-11	10	.	.
COc1ccc(OC)c(C(=O)/C=C/c2cccnc2)c1	48*	4	33	42*	9	32*	34*
CCOc1ccc(N2CCc3c(C)nc(SC)nc32)cc1	20	2	23	29	7	.	.
CC(C)(C)c1ccc(NC(=S)NCc2cccs2)cc1	54*	-12	45	46*	7	40*	33*
